Hits are enriched below; roughly 8.1% of the tested compounds scored in any of these assays.
Epigenetic reg – epigenetic control regulation, reporter derepression | murine LDR cells, GFP reporter derepression, 30 h | Potency, µM (titrated, usually from 53.9 µM), for inactives: top-dose GFP activation, hits mostly activators | 280,000 tested, 0.2% active | AID 1865; further: % of control where 0% means no effect; nearly all actives have a fitted effect of over 60% in size
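Murine LDR cells carrying a silenced, genomically integrated CMV-driven GFP reporter were exposed to compound for 30 hours at 37 C. After PBS washes, GFP-positive cells (20–120 um objects) were counted by laser-scanning microplate cytometry.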
RORgamma inh – ROR gamma (mouse) transcription inhibition; Drosophila S2 Gal4-RORgamma UAS-luciferase reporter, 20 h; Potency, µM (highest dose often 53.6 µM), inactives show at the highest dose activity change, negative = inhibition, hits mostly inhibitors; 310,000 tested, 5.4% active; AID 2551; further: on the % scale 0 is the no-effect control and ±100 the full control effect; nearly all actives have a fitted effect of over 60% in size
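Drosophila S2 cells stably expressing Gal4-DBD/mouse RORγ fusion under metallothionein promoter plus UAS-luciferase; compound 1 h, then 700 uM CuSO4 induction for 20 h at ambient temperature; inhibition read as reduced luminescence.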
ClpP mod – qHTS Assay for Activators of ClpP | ATP-dependent Clp protease proteolytic subunit (Bacillus subtilis (strain 168)), P80244 | purified B. subtilis ClpP, FRET peptide cleavage, 20 min | Potency, µM (highest dose often 57.5 µM), without a hit: at the highest dose activity change, negative = active | 340,000 tested, 1.9% active; active means well fitted falling curve with a large enough effect; inconclusive means small, poorly fitted or top-dose-only effect; inactive means no such curve, though single readings can be large or run the other way; further: the source files actives as falling curves though it sought activators and does not explain the sign; nearly all actives have a fitted effect of over 65% in size
Target sequence (P80244 whole entry, looked up): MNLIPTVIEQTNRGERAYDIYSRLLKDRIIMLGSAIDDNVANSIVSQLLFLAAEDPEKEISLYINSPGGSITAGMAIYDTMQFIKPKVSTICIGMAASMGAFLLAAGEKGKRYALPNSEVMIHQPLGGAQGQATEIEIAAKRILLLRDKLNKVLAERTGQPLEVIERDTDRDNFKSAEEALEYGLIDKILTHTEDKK
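Purified B. subtilis ClpP, 10 microg/mL final in Tris/HCl pH8 with KCl, BSA, glycerol and Tween-20, cleaved an Abz/nitrotyrosine-quenched decapeptide. Fluorescence (ex 320, em 430) was read at 0 and 20 min at room temperature. Delta was normalized to 5.8 microM ADEP and DMSO/no-enzyme controls.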
PINK1 modulator – modulators of PINK1 expression | PINK1 immunofluorescence, high-content cytometry, 24 h | Potency, µM (titrated, usually from 76.6 µM), without a hit: at the top dose activation (PINK1 increase), usual class: activators | 410,000 tested, 0.2% active | AID 624263; active means well fitted activation curve with a large enough effect; inconclusive means small, poorly fitted or top-dose-only effect; cell line not stated here; further: % of control where 0% means no effect; nearly all actives have a fitted effect of over 65% in size
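Readout is PINK1 immunofluorescence, quantified alongside mitochondrial, cell and nuclear markers by laser-scanning microplate cytometry. Cells from a stable line were exposed to compound titrations (5 concentrations) for 24 hours, with CCCP controls.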
VP16 counter – counter-screen for ROR gamma inhibitors: Gal4-VP16 reporter; Drosophila S2 Gal4-VP16 UAS-luciferase, luminescence, 20 h; Potency, µM (top dose mostly 53.6 µM), without a hit: at the top dose activity, negative = inhibition, actives largely listed as inhibitors; 310,000 tested, 3.5% active; AID 2546;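 further: Gal4-VP16 expression switched on by copper sulfate through the metallothionein promoter; on the % scale 0 is the no-effect control and ±100 the full control effect; nearly all actives have a fitted effect of over 50% in size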
Sfp inh – inhibitors of Bacillus subtilis Sfp phosphopantetheinyl transferase. Potency, µM, inactives show largest response in the series, negative = inhibition, usual class: inhibitors. Biochemical Sfp PPTase activity, qHTS. 310,000 tested, 3.5% active. Q9F4F7;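 further: the enzyme is Sfp with the accession as filed and its product quenches rhodamine fluorescence; 0% = enzyme reaction without inhibitor and -100% = no enzyme wells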
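Sfp 15 nM + cpd, 15 min RT; start w/ rhodamine-CoA 5 uM, BHQ-2-YbbR 12.5 uM (final); 50 mM Hepes pH 7.6, 10 mM MgCl2, 0.01% NP-40, 0.01% BSA; read 525/598 nm at 0 and 30 min.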
* = called active by the depositor; ? = inconclusive; . = no result shown; [ ] = dose if it differs, or a comment. Unless noted, the call rests on the fitted dose curve; in most records, active means well fitted curve in the direction sought with a large enough effect; inconclusive means small, poorly fitted or top-dose-only effect, or another doubt; inactive means no such curve, though single readings can be large; an effect the other way counts as inactive or inconclusive. Potency means the concentration at half of the fitted maximal effect.

SMILES	Epigenetic reg	RORgamma inh	ClpP mod	PINK1 modulator	VP16 counter	Sfp inh
CCCS(=O)(=O)c1ncc(Cl)c(C(=O)N(Cc2ccccc2)Cc2ccco2)n1	2%	.	2%	-1%	.	.
FC(F)(F)c1ccccc1-n1c(-c2cnccn2)n[nH]c1=S	0%	11µM*	.	0%	-1%	?
CCOC(=O)CS(=O)(=O)c1ccccc1	0%	5%	-3%	0%	1%	2%
O=C(Nc1nc(=O)c2ccccc2s1)c1ccccc1	32%	7.1µM*	-6%	-1%	6.3µM*	50µM*
COc1ccc(CNC(=O)CCSc2nc(-c3ccc4c(c3)OCO4)cc(C(F)(F)F)n2)cc1	1%	?	7.9µM*	-1%	?	79µM*
CCOc1ccc(NC(=S)Nc2cccc3cnccc23)cc1	-1%	18µM*	1%	2%	?	?
Oc1c(Cl)cc(Cl)cc1C=Nc1ccccc1N1CCCC1	-2%	16µM*	.	.	?	-6%
Cc1ccc2nc(N/N=C\c3ccc([N+](=O)[O-])o3)nc(-c3ccccc3)c2c1	3%	10µM*	1%	3%	1%	-1%
CC(=O)c1ccc(F)c(-c2cc(C)cc3c2OC(CNC(=O)c2cccnc2)C3)c1 (stereo unspecified)	.	.	.	0%	.	.
CC(C)(C)Cc1c(-c2ccc(Br)cc2)nc2ccc(Br)cn12	.	.	-4%	40µM*	.	.
COc1ccc(/C=N/NC(=O)c2nc(Cl)c(Cl)c(N)c2Cl)cc1COc1ccccc1F	10%	9%	206%	25%	-15%	7%
COc1ccc(N=C(NN)c2ccc3ccccc3n2)cc1	-1%	10µM*	?	0%	?	-79%
N#Cc1ccccc1CSc1nnc(-c2ccccc2)o1	-1%	.	1%	0%	.	.
O=C(Nc1nc(-c2ccccn2)cs1)c1ccc(-c2ccccc2F)o1	.	.	?	-2%	.	.
COc1ccc(Cl)cc1NC(=S)NCCc1c[nH]c2ccccc12	0%	5.6µM*	0%	3%[38.3 µM]	7.1µM*	18%
CCOC(=O)C1=C(N)Oc2ccc3ccccc3c2C1c1ccc(O)cc1 (stereo unspecified)	.	44%	-1%	2%	-4%	14%
CCN(C(=S)Nc1cc(S(=O)(=O)N2CCOCC2)ccc1Cl)c1cccc2ccccc12	4%	?	11µM*	1%	22µM*	4µM*
COc1cc(C(=S)N2CCCC2)cc(OC)c1OS(=O)(=O)c1ccc(NC(C)=O)cc1	-2%	36%	-5%	-2%	6%	35µM*
COc1cc(O)c(C(C)=O)c(OC)c1	8%	-18%	1%	5%	0%	-11%
CCc1ccc(-n2cc(-c3ccc([N+](=O)[O-])cc3)[nH]c2=S)cc1	0%	11µM*	-2%	6%	?	-17%
Cc1cccc(C(=O)NCC(=O)OCc2cc(=O)n3nc(C4CC4)sc3n2)c1	4%	.	-3%	-1%	.	.
Cc1ccc(Cn2c(=N)n(CC(=O)c3ccc([N+](=O)[O-])cc3)c3ccccc32)cc1	?	?	1%	13%	-16%	35µM*
CN(C)c1ccc(-c2nc(N(C)Cc3ccco3)c3ccccc3n2)cc1	1%	-55%	.	-1%	0%	25µM*
Cc1ccc(CSc2nc3ccc(NC(=O)C(C)C)cc3s2)cc1	1%	.	-3%	2%	.	.
O=C(OCc1nnc(-c2ccccc2)o1)c1cn(-c2ccccc2)nc1-c1ccccc1	-1%	35%	10µM*	8%	-9%	-20%
CC(C)C(NS(C)(=O)=O)c1nnc2n1CCN(Cc1ccc(C#CC(C)(C)O)cc1)CC2 (stereo unspecified)	.	.	.	1%	.	.
CCCNC(=O)c1cc2c3ccccc3n(C)c2s1	-1%	-6%	?	6%	7%	?
O=C(NCc1ccncc1)C(=O)Nc1nc(C23CC4CC(CC(C4)C2)C3)cs1	-1%	-6%[10 µM]	2%	0%	-22%	-7%

Screening data as filed in PubChem BioAssay.
